Pf growth 96h: inhibits malaria parasite growth, 96 h; 320,000 compounds, 6.9% hits; P. falciparum luciferase reporter growth, 96 h; AID 504834; Potency, µM (doses to about 28.7 µM), without a hit: at the top dose activity change, negative = inhibition, most hits filed as inhibitors; also: potency is read from the fitted curve at half-maximal effect; % is scaled to controls: 0 for no effect and ±100 for the full control effect
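P. falciparum expressing integrated firefly luciferase, in erythrocytes at 2% hematocrit, 0.05% parasitemia, incubated with compounds 96 h at 37 C, 5% CO2. Growth inhibition read as loss of luminescence; two-generation exposure targets delayed-death apicoplast inhibitors.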
Pf growth 48h: inhibits P. falciparum growth in the first generation, 48 h | P. falciparum luciferase growth in erythrocytes, 48 h | Potency, µM (highest dose often 28.7 µM), inactives show at the highest dose activity change, negative = inhibition, usual class: inhibitors | 310,000 compounds, 5.9% hits; also: potency is read from the fitted curve at half-maximal effect; % is scaled to controls: 0 for no effect and ±100 for the full control effect
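First compound was added to culture medium, then infected red cells at 0.1% parasitemia and 2% hematocrit (final). After incubation at 37 C under 5% CO2, luciferase detection reagent was dispensed and light output recorded.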
Cycloheximide cs: counter-screen for Shiga toxin inhibitors: cycloheximide protein synthesis inhibition; cell reporter, cycloheximide protein synthesis inhibition counterscreen; max response, %; 300,000 compounds, 12% hits; AID 2314; in the data active = max response mostly above about 13%, no sharp cut-off; inactive = mostly below about 14%; also: read at 38.3 µM for the half of the compounds with a filed dose; 0% is about no effect
Shiga toxin inh: inhibitors of Shiga toxin in Vero cells. Vero cells, Shiga toxin protein synthesis inhibition reporter. inhibition, % at 38.7 µM. 290,000 compounds, 9.2% hits; in the data active = inhibition mostly above about 28%, no sharp cut-off; inactive = mostly below about 43%; also: 0% is about no effect
Numbers without * were called inactive; ? = inconclusive; . = not tested or not shown. Compounds with a hit are over-represented: about 21% of the library has one in this group of screens. Unless noted, calls follow the shape of the dose curve; as a rule, active = well fitted inhibition curve with a large enough effect; inconclusive = small, poorly fitted or top-dose-only effect, or another doubt; inactive = no such curve, though single readings can be large or run the other way.

SMILES	Pf growth 96h	Pf growth 48h	Cycloheximide cs	Shiga toxin inh
Cc1ccc(CSc2nc3ccccc3c(=O)[nH]2)cc1	?	19.0%	38.0*	35.0
Cc1cc(C)nc(SCc2csc(N)n2)n1	-61.3%	44.6%	27.6*	64.3
Cc1ccc(NC(=S)Nc2ccc(C(C)C)cc2)cc1S(=O)(=O)N1CCCCCC1	?	?	27.8*	81.7*
O=C(O)c1cc(S(=O)(=O)N2CCN(C(=O)c3ccco3)CC2)c(Cl)cc1Cl	?	?	-5.3	-10.8
CCCCCCNC(=O)n1cc(F)c(=O)[nH]c1=O	2.13µM*	4.26µM*	.	.
Cc1nn(C)cc1CNC(=O)Nc1ccc(Cl)c(Cl)c1	-33.0%	.	43.6*	57.6*
CC(=O)Nc1ccc(N=Nc2c(C)[nH]n(C(N)=S)c2=O)cc1	?	-0.6%	33.8*	87.8*
Cc1ccc(-c2c[n+](CC(=O)N3c4ccccc4Sc4ccccc43)c3n2CCC3)cc1	?	3.7µM*	6.7	-18.7
CCN(C1CCS(=O)(=O)C1)S(=O)(=O)c1ccc(OC)c(OC)c1 (stereo not drawn)	35.3%	14.3%	.	.
Cc1nn2cc(-c3cccc(Cl)c3)cnc2c1Br	93.6%	44.1%	14.3	56.2*
COc1ccc(OCC(O)CNCCOc2ccccc2OC)c(C(C)(C)C)c1 (stereo not drawn)	3.7µM*	4.65µM*	-3.9	-7.3
N#CCCN(C(=O)CSc1ncccn1)c1ccc2c(c1)OCCO2	?	-27.5%	.	.
CCC(=O)n1nc(-c2ccc(OC)cc2)nc1SC	-27.8%	187.2%	30.4*	41.5*
O=C(c1ccc2ncsc2c1)N1CCN(c2cccc(C(F)(F)F)c2)CC1	?	0.0%	.	.
CCc1ccc(C(=O)OCC(=O)N2CCCCCC2)cc1	32.1%	70.7%	.	.
COC(=O)[C@@H](CC(C)C)NS(=O)(=O)N(Cc1ccccc1)[C@@H](CC(C)C)C(=O)OC	?	13.1µM*	.	.
COc1ccc(-c2cc3ccccc3oc2=O)cc1NC(=O)c1ccc([N+](=O)[O-])o1	2.62µM*	?	8.7	15.5
CCc1cc(C(=O)c2ccc(Br)cc2)c(NC(=O)CN(CC)CC)s1	8.28µM*	5.86µM*	-2.4	-0.8
Cn1c(=NC(=O)CS(=O)(=O)c2ccccc2)sc2ccccc21	39.1%	74.7%	.	.
Cc1ccc(Oc2cc(NN3CCCCC3)c([N+](=O)[O-])cc2[N+](=O)[O-])c(Cl)c1	13.1µM*	?	1.0	-5.8
COc1ccc(NC(=O)CN2C(=O)/C(=C3\SC(=S)N(C4CCS(=O)(=O)C4)C3=O)c3ccccc32)cc1 (stereo not drawn)	?	-15.0%	2.8	9.5
Cc1ccc(NC2=CC(=O)c3sc(C)nc3C2=O)cc1	.	.	-12.7	-7.5
Cc1cc(Cl)cc2sc(NC(=O)c3ccco3)nc12	421.5%	136.5%	51.4*	50.1*
Cc1nc(S(=O)(=O)Nc2ccccc2C(=O)NCC2CC2)cn1C	27.7%	3.29µM*	-2.3	-6.3
CC(C)(C)c1ccc(Cn2nnc3c(=O)[nH]c(C4CCN(C(=O)c5ccco5)CC4)nc32)cc1	-2.0%	6.57µM*	-2.8	-6.6
SMILES	Pf growth 96h	Pf growth 48h	Cycloheximide cs	Shiga toxin inh
CCC1Oc2ccccc2N(CC(=O)NCCc2ccc(OC)c(OC)c2)C1=O (stereo not drawn)	3.29µM*	?	0.4	-2.5
CCN(CC(=O)NCc1ccc(F)cc1)C(=O)/C=C/c1ccc(OC)c(S(=O)(=O)NC(C)C)c1	?	?	-7.2	-5.5
O=c1ccc(Oc2nc(N3CCCCC3)nc(N3CCCCC3)n2)n[nH]1	3.7µM*	14.4%	-6.1	11.6
Cc1ccc(CNC(=O)C2CCCN(S(=O)(=O)c3cccc4nonc34)C2)cc1 (stereo not drawn)	?	1.4%	-1.7	-11.4
Cc1ccc(OCCCCN2CCc3ccccc3C2)cc1	?	-13.6%	-3.1	0.7
Cc1ccc(C)c(CNC(=O)Nc2ccccc2)c1	136.2%	117.4%	30.5*	74.3*
CSc1nc2sc3c(c2c(=O)n1C1CCCCC1)CCN(C)C3	?	?	-1.9	-20.8
c1cnc(N2CCN(c3nc4ccccc4n4cnnc34)CC2)nc1	?	32.1%	7.4	37.9
N=c1c2c(ncn1CCCO)Oc1ccc3ccccc3c1C2c1ccccc1 (stereo not drawn)	?	?	1.1	-14.5
COc1cc(SC)ccc1C(=O)Nc1ccccc1C#N	99.6%	222.0%	37.0*	91.3*
O=S(=O)(c1ccc(Br)s1)N1CCC2(CC1)OCCO2	?	-5.9%	0.9	-6.0
Cc1ccc(CNC(=O)/C=C/c2c(Cl)cccc2Cl)cc1	27.9%	29.0%	-5.5	-10.8
O=C(CCc1c[nH]c2ccccc12)NCc1ccc2c(c1)OCO2	-1.2%	-2.2%	2.2	-10.7
CC(C)CCc1noc(CN(CC2CCC2)CC2CCCO2)n1 (stereo not drawn)	-14.0%	?	8.4	7.8
Cc1c(C(=O)Nc2c(C)n(C)n(-c3ccccc3)c2=O)oc2ccc(Cl)cc12	?	26.8%	-0.6	-9.7
COc1ccc(C(=O)Nc2scc(-c3ccc(Cl)cc3Cl)c2C(N)=O)cc1	29.0%	30.7%	43.7*	153.4*
